Source: PubChem BioAssay
The list is not random: actives were taken first. Their share in the collection is about 4.2%.
V-ATPase pH – yeast V-ATPase proton transport regulation by pHLuorin | S. cerevisiae, pHLuorin cytosolic pH fluorescence | response, % at 10 µM | 350,000 compounds, 0.37% hits; in the data active means response mostly above about 7.3%, no sharp cut-off; inactive means mostly below about 5.4%; further: actives read high
NALP1 yeast inh – inhibitors of NALP1 inflammasome in yeast; AID 2071; inhibition, % at 10 µM; S. cerevisiae NALP1/ASC/caspase-1 growth, X-gal OD620, 72 h; 280,000 compounds, 0.61% hits; in the data active means inhibition mostly above about 24%, no sharp cut-off; inactive means mostly below about 32%
TIM10 inh – growth inhibitors of TIM10 yeast strain. S. cerevisiae TIM10 strain growth, BacTiter-Glo luminescence, 24 h. inhibition, % at 10 µM. 330,000 compounds, 1.4% hits. AID 463195;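 active means inhibition of 40% or more at the single tested concentration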;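 further: wild-type TIM10 isogenic control strain grown at permissive 25 °C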
NLRP3 yeast inh – NALP3 inhibition in yeast; Yeast reconstituted NLRP3/ASC/caspase-1, beta-gal luminescence, 24 h; inhibition, % at 10 µM; 330,000 compounds, 0.39% hits;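 active means inhibition of 50% or more; inactive means inhibition below 50%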
tim10-1 inh – inhibits growth of tim10-1 mutant yeast; AID 463190; inhibition, % at 20 µM; 330,000 compounds, 2.2% hits; S. cerevisiae tim10-1 ts strain growth, BacTiter-Glo, 24 h;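 active means inhibition of at least 40%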;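 further: mutant grown at 25 °C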
tim23-1 inh – tim23-1 yeast growth inhibition; S. cerevisiae tim23-1 growth, BacTiter-Glo luminescence, 24 h; inhibition, % at 20 µM; 330,000 compounds, 1.3% hits; AID 463212;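 active means growth inhibition of the mutant yeast at or above 50%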;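 further: temperature-sensitive mutant grown at 25 °C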
tim23-1 confirm – tim23-1 yeast growth inhibition, confirmed; shares compounds with tim23-1 inh; S. cerevisiae tim23-1 growth, BacTiter-Glo luminescence, 24 h; inhibition, % at 20 µM; 4,400 compounds, 83% hits; AID 463218;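 active means inhibition above about 39% in either of two replicate wells at 20 µM, limit read from the data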;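 further: temperature-sensitive tim23-1 mutant grown at 25 °C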
Large screens that a line does not name were inactive (follow-up assays come after a bar, where shown).

N#CC1=C(N)OC2=C(C(=O)CC(c3ccccc3)C2)C1c1ccc2c(c1)OCO2 (stereo not drawn)	none
COC(=O)c1ccsc1NC(=O)CS(=O)(=O)c1ccccc1	none (no result: NALP1 yeast inh)
CN(C)CCN(C(=O)c1cc(Cl)sc1Cl)c1nc2ccc(F)cc2s1	none
CCOC(=O)COc1ccc2nsnc2c1	none
O=c1oc(-c2ccccc2F)nc2c1cnn2-c1ccccc1	tim23-1 inh 56 | tim23-1 confirm 54
O=c1c(O)c(-c2ccccc2)oc2cc(O)cc(O)c12	tim23-1 inh 58.4 (no result: NALP1 yeast inh) | tim23-1 confirm 60.8
O=C(CSc1nnnn1Cc1ccccc1)c1ccc(F)cc1	tim23-1 inh 54 (no result: NALP1 yeast inh) | tim23-1 confirm 52
O=C(O)C(Oc1ccc2ccccc2c1)c1ccccc1 (stereo not drawn)	tim23-1 inh 97.2 (no result: NALP1 yeast inh) | tim23-1 confirm inactive
CCOc1ccccc1NC1=C(Cl)C(=O)N(c2ccccc2)C1=O	none
CC(C)=CCc1cc(-c2oc3cc(O)cc(O)c3c(=O)c2O)ccc1O	tim23-1 inh 51.3 (no result: NALP1 yeast inh) | tim23-1 confirm 51.3
COC(=O)N/N=C/c1ccccc1OCCOc1ccc(OC)cc1	tim23-1 inh 51 | tim23-1 confirm 48
COc1ccc(S(=O)(=O)N2CCC(O)(c3ccc(Cl)cc3)CC2)cc1	none
CCOc1ccc(CCNC(=O)CSc2n[nH]c(N)n2)cc1OCC	none
Cc1ccc(N=N/C(=C\O)C(=O)c2ccncc2)cc1	tim23-1 inh 70.8 | tim23-1 confirm 64.2
CCN(CC)c1ccc(NC(=S)NC(=O)C2CCC2)cc1	tim23-1 inh 58 | tim23-1 confirm inactive
COc1ccc(-c2cc(-c3ccc(OC)cc3)[nH]n2)cc1	none
O=Cc1cn(CCOc2ccccc2F)c2ccccc12	tim23-1 inh 51 | tim23-1 confirm 38
CN1CCN(CC(=O)Nc2ccc(OC(F)(F)F)cc2)CC1	none
COc1cc2sc3cc(NCc4ccc(C)o4)ccc3c(=O)c2cc1OC	tim23-1 inh 58 (no result: NALP1 yeast inh) | tim23-1 confirm 72
Cc1ccc(F)cc1NCC(=O)Nc1ccc(Cl)cc1F	none
O=C(N/N=C/c1cccc(Oc2ccccc2)c1)c1cc[n+]([O-])cc1	none
CCOC(=O)c1sc(N)c(C(=O)OCC)c1C	none (no result: NALP1 yeast inh)
COc1ccc(S(=O)(=O)N2CCN=C2SCc2cccc(C)c2)cc1	none
Cc1cc(C)cc(NC(=S)NC(=O)C2CC2)c1	tim23-1 inh 54 | tim23-1 confirm inactive
COC(=O)[C@H](CC(C)C)NC(=O)c1cc2c(cn1)[nH]c1ccccc12	tim23-1 inh 59.2 | tim23-1 confirm 62.6
CCOC(=O)c1cccc2c1-c1ccccc1/C2=N/O	tim23-1 inh 71 | tim23-1 confirm 54
N=c1n(CCO)c2ccccc2n1CCOc1ccccc1	tim23-1 inh 65 | tim23-1 confirm inactive
Cc1cccc(C)c1N=C1NN=C(c2ccccc2F)CS1	none
O=C(Nc1ccc(N2CCN(Cc3ccccc3F)CC2)cc1)c1ccc([N+](=O)[O-])o1	tim23-1 inh 56 | tim23-1 confirm 41
CCOc1cc(/C=C2\C(=O)ON=C2C)ccc1OCc1ccccc1	tim23-1 inh 51 | tim23-1 confirm 41
CCC(=O)Nc1ccc(C(=O)NNC(=O)c2ccccc2)cc1	none
O=C(/C=C/N1CCOCC1)c1ccc(-c2ccccc2)cc1	tim23-1 inh 52 | tim23-1 confirm inactive
CC1CCN(c2ccc(NC(=O)c3ccc([N+](=O)[O-])o3)cc2)CC1	tim23-1 inh 56 (no result: NALP1 yeast inh) | tim23-1 confirm inactive
CCc1nnc(NC(=O)CN2CCN(c3nc(-c4ccccc4)cs3)CC2)s1	tim23-1 inh 50 | tim23-1 confirm 41
CN(C)c1ccc(/C=C/c2c([N+](=O)[O-])c(=O)n(C)c(=O)n2C)cc1	none
CN1c2ccsc2/C(=N/Nc2ccc(F)cc2)CS1(=O)=O	tim23-1 inh 53 | tim23-1 confirm inactive
O=C(CSc1nnc(SCc2ccc(Cl)cc2)s1)N/N=C/c1ccccc1C(=O)O	none (no result: NALP1 yeast inh)
N#Cc1ccc(NC(=S)NC(=O)C2CCCCC2)cc1	tim23-1 inh 51 (no result: NALP1 yeast inh) | tim23-1 confirm 49
C[C@H](O)[C@@H]1C(=O)N2CCc3c([nH]c4ccccc34)[C@@H]2C[C@@H]1N(C)Cc1ccc2c(c1)OCO2	none (no result: NALP1 yeast inh, TIM10 inh, NLRP3 yeast inh, tim10-1 inh, tim23-1 inh)
CC(=O)Nc1ccc(C(=S)NCCCO)cc1	none
CC(=O)O[C@]1(C(C)=O)CCC2C3C=C(C)C4=CC(=O)CC[C@]4(C)C3CC[C@@]21C (stereo partly drawn)	none
COc1ccc(N2C(=O)/C(=C\c3ccco3)N=C2SCC(=O)NC(C)C)cc1Cl	none
CCN1CCCC1CNC(=O)c1cc2cc(F)ccc2[nH]1 (stereo not drawn)	none
COc1ccccc1NC(=O)NC1(C(=O)N2CCC(C)CC2)CCCCC1	none
O=C1[C@H](Oc2ccccc2)[C@@H](c2ccccc2)N1c1ccncc1	tim23-1 inh 62 (no result: NALP1 yeast inh, NLRP3 yeast inh) | tim23-1 confirm inactive
C[C@@H]1C(c2cccc(Cl)c2)=NN(c2ccc(Br)cc2)[C@H]1C(=O)N1CCOC1=O	tim23-1 inh 52 (no result: NALP1 yeast inh, NLRP3 yeast inh) | tim23-1 confirm 38
COc1cc2[nH]c(Cl)c([N+](=O)[O-])c2cc1OC	none (no result: NALP1 yeast inh)
COc1ccc(NS(=O)(=O)c2ccc(N3CCCC3)c(NC(=S)Nc3cccc(S(=O)(=O)N(C)C)c3)c2)cc1	tim23-1 inh 51.8 (no result: V-ATPase pH) | tim23-1 confirm 77.8
Cn1c(C=O)c(-c2ccc3cc[nH]c3c2)c2ccccc21	tim23-1 inh 64.4 (no result: NALP1 yeast inh) | tim23-1 confirm 55.2
CC(O)CNCc1ccccc1C(F)(F)F (stereo not drawn)	none
Cc1cccc(N2C(=O)/C(=C\c3ccc(C(=O)O)cc3)c3ccccc3C2=O)c1	tim23-1 inh 56 | tim23-1 confirm inactive
Cn1nc(C(=O)N2CCN(C(c3ccccc3)c3ccccc3)CC2)c2ccccc2c1=O	none
CN(Cc1ccc(Cl)cc1)C(=O)c1ccc2ccccc2n1	none
CC(C)C(=O)Nc1nnc(SCC(=O)NC2CCCC2)s1	none
CCN(CC)CCN(Cc1cc2cccc(C)c2[nH]c1=O)C(=S)Nc1ccccc1	none
O=C(N/N=C/c1cccc(F)c1)c1csc2c1CCCC2	tim23-1 inh 63.2 | tim23-1 confirm 61.5
C[C@H]1C(c2ccc(F)cc2)=NN(c2ccccc2)[C@@H]1CO	tim23-1 inh 51 (no result: NALP1 yeast inh, NLRP3 yeast inh) | tim23-1 confirm inactive
CC[C@]12c3[nH]c4ccc(OC)cc4c3CCN1C(=O)C(CC(=O)NCc1ccc(OC)c(OC)c1)C[C@@H]2C(=O)N1CCN(C(=O)C2CC2)CC1 (stereo partly drawn)	none (no result: NALP1 yeast inh, NLRP3 yeast inh)
COc1ccc(C(=O)N/N=C/c2sc3ccccc3c2O)cc1	none (no result: TIM10 inh, NLRP3 yeast inh, tim10-1 inh, tim23-1 inh)
Cc1cc(/C=C(\C#N)C(=O)NCc2ccco2)c(C)n1-c1cccnc1	none
COc1ccc(C(=O)N2CCN(c3ccccc3)CC2)cc1S(=O)(=O)N1CCCC1	none
Cc1ccccc1NC(=O)c1cnn(-c2ccccc2)c1C	none
